Assay outcomes from PubChem BioAssay.
PMP22 txn prim: Cell-based coincidence reporter assay to measure PMP22 gene transcription in S16 Pmp22-F2sN cells - Primary screen; S16 Pmp22-F2sN Schwann cells, FLuc/NLuc coincidence luminescence, 24 h; Potency, µM (titrated, usually from 57.5 µM), hits mostly inhibitors; actives 2% (n = 43,000); AID 1508649, 2021; active = clear falling dose curves in both reporters; inconclusive = both reporters move, but less clearly or upward; inactive = either reporter flat; the % is the NLuc reporter signal
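S16 Schwann cells carrying FLuc/NLuc coincidence reporter in the Pmp22 3' UTR treated with compound 24 h at 37C; FLuc then NLuc luminescence read sequentially by dual-luciferase reagents.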
p53null 32C tox: qHTS Screen for Compounds that Selectively Target Cancer Cells with p53 Mutations: Cytotoxicity of p53 Null Cells at the Permissive Temperature | actives 0.62% (n = 55,000) | Potency, µM (titrated, usually from 46.1 µM), hits mostly cytotoxic | AID 903, 2007 | H1299-neo p53 null cells, ATP luminescence, 24 h, 32C; note: nearly all actives have a fitted effect of over 55% in size
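ATP-content luminescence in p53-null H1299-neo cells after 24 h compound exposure (up to 46 uM) at 32C permissive temperature; 0% and 100% killing set by DMSO and 100 uM tamoxifen; Hill-equation AC50.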
pS6 MEF inh: Acumen qHTS Assay for Inhibitors of the mTORC1 Signaling Pathway in MEF (Tsc2-/-, p53-/-) Cells: Sytravon | Tsc2-/- p53-/- MEF, phospho-rpS6 immunofluorescence/PI, 24 h | Potency, µM (doses to about 38.3 µM), most hits filed as inhibitors | actives 0.78% (n = 44,000) | AID 493208, 2011; note: nearly all actives have a fitted effect of over 50% in size
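Readout is phospho-S6 Alexa 488 signal normalized to PI per well, reported as % active cells with thresholds set from rapamycin (7.5 nM) and DMSO controls. Cells: Tsc2-/-, p53-/- MEFs, 24 hrs compound at 37 C; PI cell number serves as viability.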
p53null 39C kill: qHTS Screen for Compounds that Selectively Target Cancer Cells with p53 Mutations: Cytotoxicity of p53 Null Cells at the Nonpermissive Temperature; H1299 p53-null (neo) cells, 39C, ATPlite viability, 24 h; Potency, µM (series often up to 46.1 µM), most hits filed as cytotoxic; actives 0.97% (n = 55,000); note: nearly all actives have a fitted effect of over 50% in size
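Temperature-shift cytotoxicity format: compound titrations on p53-null or A138V-expressing H1299 cells held 24 hr at 39C, cell ATP then measured, AC50 from Hill model.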
S16 F2sN tox: Cell viability qHTS assay in S16 Pmp22-F2sN cells | AID 1508642, 2021 | S16 Pmp22-F2sN Schwann cells (luciferase reporters placed in the Pmp22 gene) viability, CellTiter-Glo, 24 h | Potency, µM (highest dose often 57.5 µM), actives largely listed as cytotoxic | actives 0.48% (n = 43,000); note: nearly all actives have a fitted effect of over 65% in size
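Luminescence from CellTiter-Glo, read by CCD camera after a 15 min room-temperature incubation, served as the viability signal. Reporter Schwann cells (S16 Pmp22-F2sN) had been treated with pin-transferred compounds for 24 h at 37C.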
OvCa metastasis: Primary qHTS assay for Inhibitors of ovarian cancer metastasis using an organotypic tumor microenvironment (TME) model | SKOV3ip1-GFP adhesion/invasion on 3D omental model, fluorescence | Potency, µM (series often up to 45.8 µM), actives largely listed as inhibitors | actives 0.1% (n = 46,000); note: nearly all actives have a fitted effect of over 65% in size
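Primary human omental fibroblast/mesothelial 3D culture pre-formed 48 h. SKOV3ip1-GFP cells added with compounds (0.36-46 umol/L), incubated 2 h RT/16 h 37 C, fixed; GFP cells quantified at 488/509 nm.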
NLuc sat counter: Biochemical NLuc saturation counterscreen for small molecule modulators of PMP22 gene expression - Nano-Glo assay. actives 4% (n = 690). Potency, µM (doses to about 57.5 µM), usual class: inhibitors. shares compounds with PMP22 txn prim. Secreted NLuc enzyme (filtered S16 cell medium), Nano-Glo luminescence
NLuc Km counter: Biochemical coelenterazine-based NLuc counterscreen for small molecule modulators of PMP22 gene expression - Km assay | shares compounds with PMP22 txn prim | secreted NLuc enzyme, coelenterazine luminescence, Km conditions | Potency, µM (titrated, usually from 57.5 µM), hits mostly inhibitors | actives 5% (n = 690) | AID 1508639, 2021
FLuc ctr PMP22: Biochemical FLuc counterscreen for small molecule modulators of PMP22 gene expression. shares compounds with PMP22 txn prim. purified P. pyralis FLuc, luminescence, 10 min. Potency, µM (titrated, usually from 57.5 µM), most hits filed as inhibitors. 690 tested, under 10 active. AID 1508640, 2021
Target sequence (P08659 whole entry, looked up): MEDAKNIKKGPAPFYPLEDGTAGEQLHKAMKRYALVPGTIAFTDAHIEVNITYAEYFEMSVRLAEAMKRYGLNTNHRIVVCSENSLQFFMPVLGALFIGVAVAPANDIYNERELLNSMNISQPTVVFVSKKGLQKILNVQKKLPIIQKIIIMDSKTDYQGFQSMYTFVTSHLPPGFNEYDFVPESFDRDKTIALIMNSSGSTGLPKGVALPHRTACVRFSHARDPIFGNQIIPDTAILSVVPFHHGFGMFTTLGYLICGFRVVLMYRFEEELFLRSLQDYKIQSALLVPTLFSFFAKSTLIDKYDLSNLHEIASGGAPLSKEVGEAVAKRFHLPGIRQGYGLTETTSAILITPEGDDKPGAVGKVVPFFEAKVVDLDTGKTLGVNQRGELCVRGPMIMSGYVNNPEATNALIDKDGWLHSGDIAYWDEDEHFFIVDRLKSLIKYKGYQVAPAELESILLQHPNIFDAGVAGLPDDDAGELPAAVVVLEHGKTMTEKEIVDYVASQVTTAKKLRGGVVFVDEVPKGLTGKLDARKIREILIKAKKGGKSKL
S16 viab conf: Cell viability qHTS assay in S16 Pmp22-F2sN cells - Confirmatory screen | shares compounds with PMP22 txn prim | S16 Schwann cells viability, CellTiter-Glo ATP luminescence, 24 h | Potency, µM (titrated, usually from 57.5 µM), usual class: cytotoxic | actives 7% (n = 690) | AID 1508641, 2021
PMP22 txn cnf: Cell-based coincidence reporter assay to measure PMP22 gene transcription in S16 Pmp22-F2sN cells - Confirmatory screen; shares compounds with PMP22 txn prim; S16 Schwann cells Pmp22-F2sN, dual luciferase, 24 h; Potency, µM (top dose mostly 57.5 µM), hits mostly inhibitors; actives 22% (n = 690); active = clear falling dose curves in both reporters; inconclusive = both reporters move, but less clearly or upward; inactive = either reporter flat; the % is the FLuc reporter signal
PMP22 HiBiT cnf: Cell-based HiBiT reporter assay to measure PMP22 protein expression in S16 Pmp22-HiBiT cells - Confirmatory screen | 95 tested, under 10 active | Potency, µM (titrated, usually from 27.9 µM), most hits filed as inhibitors | shares compounds with PMP22 txn prim | AID 1508647, 2021 | S16 Schwann cells Pmp22-HiBiT, luminescence, 48 h
Target sequence (P25094 whole entry, looked up): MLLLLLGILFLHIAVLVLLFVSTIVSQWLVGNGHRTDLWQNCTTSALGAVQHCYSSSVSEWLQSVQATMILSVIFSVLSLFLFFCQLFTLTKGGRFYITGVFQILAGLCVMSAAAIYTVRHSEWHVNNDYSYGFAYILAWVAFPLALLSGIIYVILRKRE
Large screens that a line does not name were inactive (follow-up assays come after a bar, where shown). Only some compounds are listed: those with a hit (about 3% of all), similar ones and a draw of the others. Unless noted, calls come from the whole dose curve; as a rule, active = well fitted curve in the direction sought with a large enough effect; inconclusive = small, poorly fitted or top-dose-only effect, or another doubt; inactive = no such curve, though single readings can be large; an effect the other way counts as inactive or inconclusive.

CN(C)Cc1c(C(=O)NCCOc2ccc(C(=O)NO)cc2)oc2ccccc12	none (no result: PMP22 txn prim, p53null 32C tox, pS6 MEF inh, p53null 39C kill, S16 F2sN tox)
Cc1cccc(CS(=O)(=O)c2ncc(Cl)c(C(=O)Nc3nc4ccc(F)cc4s3)n2)c1	PMP22 txn prim 6.5µM, pS6 MEF inh inconclusive, S16 F2sN tox inconclusive | NLuc sat counter inconclusive | NLuc Km counter inconclusive | FLuc ctr PMP22 inactive | S16 viab conf inconclusive | PMP22 txn cnf 10µM | PMP22 HiBiT cnf inconclusive
O=C(CCS(=O)(=O)c1nc(-c2cccs2)cc(C(F)(F)F)n1)Nc1ccc(OC(F)(F)F)cc1	PMP22 txn prim inconclusive, p53null 39C kill inconclusive, S16 F2sN tox inconclusive | NLuc sat counter inactive | NLuc Km counter inconclusive | FLuc ctr PMP22 inactive | S16 viab conf inconclusive | PMP22 txn cnf 9.1µM | PMP22 HiBiT cnf inconclusive
CC(O)=C(C#N)C(=O)Nc1ccc(C(F)(F)F)cc1	none (no result: PMP22 txn prim, p53null 32C tox, pS6 MEF inh, p53null 39C kill, S16 F2sN tox)
CCCCCn1c(=N)n(CC(O)COc2cccc(C)c2)c2ccccc21 (stereo unspecified)	PMP22 txn prim 17.8µM, p53null 32C tox inconclusive, pS6 MEF inh 3.69µM, p53null 39C kill inconclusive, S16 F2sN tox inconclusive, OvCa metastasis inconclusive | NLuc sat counter inactive | NLuc Km counter inactive | FLuc ctr PMP22 inactive | S16 viab conf 21.7µM | PMP22 txn cnf 16.3µM
N#CC1=C2SCN(C3CCCCC3)CN2C(=O)CC1c1c(F)cccc1Cl (stereo unspecified)	PMP22 txn prim 9.5µM | NLuc sat counter 11µM | NLuc Km counter 7.7µM | FLuc ctr PMP22 inactive | S16 viab conf inactive | PMP22 txn cnf inactive
Cc1ccc(NC(=O)N(Cc2cn(C)c3ccccc23)C2CCCCC2)cc1C	PMP22 txn prim 11µM, p53null 39C kill inconclusive, S16 F2sN tox inconclusive | NLuc sat counter 14µM | NLuc Km counter inconclusive | FLuc ctr PMP22 inconclusive | S16 viab conf inactive | PMP22 txn cnf inconclusive
CCOc1ccccc1NC(=O)c1c(NCc2ccc(C)o2)sc2c1CCCCC2	PMP22 txn prim 13µM | NLuc sat counter inconclusive | NLuc Km counter inconclusive | FLuc ctr PMP22 inactive | S16 viab conf inactive | PMP22 txn cnf inconclusive
COCCCn1c(=N)c(C(=O)NCc2ccco2)cc2c(=O)n3cccc(C)c3nc21	PMP22 txn prim 14.1µM | NLuc sat counter inactive | NLuc Km counter inactive | FLuc ctr PMP22 inactive | S16 viab conf inconclusive | PMP22 txn cnf inconclusive
CCN(Cc1ccccc1)C(=O)Cn1c(=O)n(-c2ccccc2)c(=O)c2c1c1cc(C)ccc1n2C	PMP22 txn prim 17.9µM, p53null 39C kill inconclusive, S16 F2sN tox inconclusive | NLuc sat counter inactive | NLuc Km counter inactive | FLuc ctr PMP22 inactive | S16 viab conf inactive | PMP22 txn cnf inconclusive
NS(=O)(=O)OC[C@@H]1C[C@@H](n2ccc3c(N[C@H]4CCc5ccccc54)ncnc32)C[C@H]1O	none (no result: PMP22 txn prim, p53null 32C tox, pS6 MEF inh, p53null 39C kill, S16 F2sN tox)
Cc1nc(N)sc1-c1ccnc(Nc2ccc(N3CCOCC3)cc2)n1	none (no result: PMP22 txn prim, p53null 32C tox, pS6 MEF inh, p53null 39C kill, S16 F2sN tox)
COC(=O)c1ccccc1NC(=O)c1nc(S(=O)(=O)Cc2cccc(C)c2)ncc1Cl	PMP22 txn prim 5.32µM, S16 F2sN tox inconclusive | NLuc sat counter inactive | NLuc Km counter 3.85µM | FLuc ctr PMP22 inactive | S16 viab conf inconclusive | PMP22 txn cnf 7.27µM | PMP22 HiBiT cnf inactive
CCN1C(=O)c2ccccc2S(=O)c2ccc(C(=O)N3CCN(c4cccc(Cl)c4)CC3)cc21 (stereo unspecified)	PMP22 txn prim 18µM | NLuc sat counter 3.9µM | NLuc Km counter 3.4µM | FLuc ctr PMP22 inactive | S16 viab conf inactive | PMP22 txn cnf inconclusive
O=C(CCS(=O)(=O)c1nc(-c2cccs2)cc(C(F)(F)F)n1)Nc1ccc(F)c(Cl)c1	PMP22 txn prim 15µM, p53null 39C kill inconclusive, S16 F2sN tox inconclusive, OvCa metastasis inconclusive | NLuc sat counter inactive | NLuc Km counter inconclusive | FLuc ctr PMP22 inactive | S16 viab conf inconclusive | PMP22 txn cnf 13µM | PMP22 HiBiT cnf inconclusive
O=C(NCC(c1ccco1)S(=O)(=O)c1cccs1)c1ccc(Cl)cc1 (stereo unspecified)	none
